Data as given in PubChem BioAssay (Tox21).
Records with an inconclusive call do not appear. Unmarked numbers belong to inactive results. Active and inactive are the calls of the source. The call rests on the fitted dose curve; in most records, active means well fitted cell-killing curve with a large enough effect in the repeat runs; inconclusive means weak or mixed curves; inactive means flat fitted curve, though single readings scatter.

Assay: qHTS RealTime-Glo MT Cell Viability Assay in HepG2 cells - 24 hour (AID 1224867); further: nearly all actives have a fitted effect of over 50% in size
Settings: RealTime-Glo luminescence; series mostly up to 76.8 µM; activity change, negative = cytotoxicity: at the top concentration
Description: U.S. Tox21 Program National Center for Advancing Translational Sciences [NCATS] NIH Chemical Genomics Center [NCGC] U.S. Environmental Protection Agency [EPA] National Institutes of Environmental Health Sciences [NIEHS] National Toxicology Program [NTP] U.S. Food and Drug Administration [FDA] Tox21 Assay Overview: Measure of cell viability is critical in the cell-base assay. Analysis of cell viability is necessary for the characterization of cell responses to cytotoxic drugs and environmental stress. A RealTime-Glo MT Cell Viability Assay to monitor cell viability in real time of continues cell culture during 40 hours of compound treatment was used to screen Tox21 10K library compounds in HepG2 cells. The RealTime-Glo MT Cell Viability Assay is a nonlytic, homogeneous, bioluminescent method to measure cell viability in real time using a simple, plate-based method. The assay involves adding NanoLuc luciferase and a cell-permeant prosubstrate to cells in culture. Viable cells reduce the proprietary prosubstrate to generate a substrate for NanoLuc luciferase. This substrate diffuses from cells into the surrounding culture medium, where it is rapidly used by the NanoLuc Enzyme to produce a luminescent signal. The signal correlates with the number of viable cells, making the assay well suited for cytotoxicity studies.
Tox21 Assay Protocol Summary: The mixture of HepG2 cell suspension and reagents were dispensed at 600cells/6 ul/well in 1536-well tissue culture treated black solid bottom plates using a Multidrop dispenser. After the assay plates were incubated at a 37 C/5% CO2 incubator for 5 hours, 23 nL of compounds dissolved in DMSO, positive and negative controls was transferred to the assay plate by a pintool work station. The plates were incubated at 37 C for 40 hours. The luminescence intensity were measured at 0h, 8h, 16h, 24h, 32h and 40h time points using ViewLux plate reader during compound treatment.
On the % scale 0 is the no-effect control and ±100 the full control effect; potency means the concentration at half of the fitted maximal effect.

Row | SMILES | activity change, negative = cytotoxicity | Potency
1 | Nc1nc(N)nc(-c2cc(Cl)ccc2Cl)n1 | 2.65% [at 35.3 µM] | –
2 | OCCN1CCN(CCCN2c3ccccc3Sc3ccc(C(F)(F)F)cc32)CC1 | – | 26.8 µM (active)
3 | O=C(O)c1cc(O)c2ccccc2c1O | – | 19.5 µM (active)
4 | COC1=C(OC)C(=O)C(CCCCCCCCCCO)=C(C)C1=O | -21% [at 35.3 µM] | –
5 | C#C[C@]1(O)CC[C@H]2[C@@H]3[C@H](C)CC4=C(CCC(=O)C4)[C@H]3CC[C@@]21C | -10.6% [at 35.3 µM] | –
6 | CCCCOC(=O)CO | 0.536% | –
7 | CCCCCCOC(=O)C(C)CC (stereo not given) | 1.95% | –
8 | O=C1c2ccccc2C(=O)N1SC1CCCCC1 | – | 38.9 µM (active)
9 | c1ccc(C(O[C@@H]2CCCN(CCc3ccc4c(c3)OCO4)C2)c2ccccc2)cc1 | -16.6% | –
10 | O=[N+]([O-])c1ccc(F)c(Cl)c1 | 0.133% | –
11 | CN(C)Cc1cc(C(C)(C)C)c(O)c(C(C)(C)C)c1 | -3.65% | –
12 | CCCCCCCCCCOC(=O)c1ccccc1C(=O)OCCCCCCCC | 3.26% | –
13 | C[C@@H](O)[C@H](N)C(=O)O | 0.0975% [at 15.8 µM] | –
14 | CC1(C)[C@@H](O)CC[C@]2(C)[C@H]3C(=O)C=C4[C@@H]5C[C@@](C)(C(=O)O)CC[C@]5(C)CC[C@@]4(C)[C@]3(C)CC[C@@H]12 | -1.16% | –
15 | CCCCC(CC)COC(=O)CCCCC(=O)OCc1ccccc1 (stereo not given) | -6.43% | –
16 | OC1CCC(C2CCCCC2)CC1 (stereo not given) | -11.1% | –
17 | CCCCC/C=C\C/C=C\CCCCCCCC(=O)O | – | inactive
18 | O=c1oc2cc(O)ccc2c2oc3cc(O)ccc3c12 | -1.49% | –
19 | CN1CCN2c3ccccc3Cc3ccccc3C2C1 (stereo not given) | -12.7% [at 35.3 µM] | –
20 | C=CCCC(=O)/C=C/C1C(C)=CCCC1(C)C (stereo not given) | -10.8% | –

Row | SMILES | activity change, negative = cytotoxicity | Potency
21 | O=C(/C=C/c1ccccc1)OC/C=C/c1ccccc1 | -9.13% | –
22 | COc1cc(C)ccc1O | 0.405% | –
23 | Cc1ccc(-c2ccccc2)cc1 | 0.306% | –
24 | CCO[C@@H]1O[C@H](C(COCc2ccccc2)OCc2ccccc2)[C@H](OCc2ccccc2)[C@H]1O (stereo not given in full) | -24.6% [at 35.3 µM] | –
25 | Cc1cc(-c2ccc(N=Nc3cc(S(=O)(=O)O)c4ccccc4c3N)c(C)c2)ccc1N=Nc1cc(S(=O)(=O)O)c2ccccc2c1N | -8.19% | –
26 | COc1ccc2c(c1)c(CC(=O)OC/C=C(\C)CC/C=C(\C)CCC=C(C)C)c(C)n2C(=O)c1ccc(Cl)cc1 | -4% [at 35.3 µM] | –
27 | CCC(CC)(CC(=O)Nc1cccc(/C=C/c2nc(C3CCC3)cs2)c1)C(=O)O | -3.63% [at 35.3 µM] | –
28 | C1CCC(SSC2CCCCC2)CC1 | -0.373% | –
29 | CCCC(=O)OCOC(=O)C1=C(C)NC(C)=C(C(=O)OC)C1c1cccc(Cl)c1Cl (stereo not given) | -14.4% [at 35.3 µM] | –
30 | O=C(O)c1ccc2cc(C(=O)O)ccc2c1 | -4.1% | –
31 | CCCCCCCC | 0.0931% | –
32 | CC(C)(C)c1csc(-c2cc3cc(OCc4ccccc4CC(=O)O)ccc3o2)n1 | -26.3% | –
33 | C=CC(=O)Nc1cc2c(Nc3ccc(F)c(Cl)c3)ncnc2cc1OCCCN1CCOCC1 | – | 8.49 µM (active)
34 | CCCC[P+](C)(CCCC)CCCC | 0.111% | –
35 | CC(C)(C)NSc1nc2ccccc2s1 | -0.802% | –
36 | Nc1ccc(C(=O)O)c(O)c1 | 0.128% [at 35.3 µM] | –
37 | C#C[C@]1(OC(C)=O)CC[C@H]2[C@@H]3CCC4=C[C@@H](OC(C)=O)CC[C@@H]4[C@H]3CC[C@@]21C | -13.2% [at 35.3 µM] | –
38 | CCOC(=O)c1ccc(C2CCC(NC[C@H](O)COc3ccc(O)c(NS(C)(=O)=O)c3)CC2)cc1 (stereo not given in full) | – | 45.2 µM (active)
39 | S=C([S-])NCCNC(=S)[S-].S=C([S-])NCCNC(=S)[S-].[Mn+2].[Zn+2] | -20.3% [at 35.3 µM] | –
40 | CC(=O)c1ccc(C(C)=O)cc1 | 3.64% | –
